Shown are actives, neighbours in structure and some others; about 3.2% of the full set was active somewhere.
SKN-1 inh – suppressors of acrylamide-induced Pgst-4::GFP reporter in worms, primary screen, SKN-1 inhibitor project, whole organism, uHTS, GFP/RFP fluorescence ratio, strain VP596; actives 0.49% (n = 360,000); inhibition, % at 21.8 µM; C. elegans VP596 Pgst-4::GFP/RFP ratio, 24 h; AID 624304, 2012;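 active means interference check ratio from 0.5 to 1.5 plus GFP to RFP signal ratio inhibition reaching or exceeding a fixed threshold, cut at about 30% in these data, passing the limit was not always enough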
CendR NRP1 mod – modulators of CendR peptide binding to NRP-1, primary screen, biochemical, fluorescence polarization, uHTS; Neuropilin-1 (Homo sapiens), O14786; FAM-RPARPAR peptide binding to NRP-1; inhibition, % at 25 µM; actives 0.85% (n = 360,000); AID 602438, 2012;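 active means inhibition or corrected inhibition above about 18%, plus a signal ratio from 0.5 to 1.5, limit read from the data, passing the limit was not always enough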
MEKK2 WT-MEK5 – modulators of MEK5 binding to wildtype MEKK2, primary screen, biochemical, multiplex bead flow cytometry, Alexa488-MEK5 | Mitogen-activated protein kinase kinase kinase 2 (Homo sapiens), Q9Y2U5 | Alexa488-MEK5 binding to MEKK2 WT; actives lie on both sides | binding response (% of control), % at 10 µM | actives 1.1% (n = 290,000) | AID 1531, 2009; in the data active means binding response below about 67% or above about 130%
MEKK2 mut-MEK5 – MEK5 binding signal on mutant MEKK2 PB1, primary screen, biochemical, multiplex bead flow cytometry, Alexa488-MEK5 | Alexa488-MEK5 binding to MEKK2 mutant | percent response, % at 10 µM | actives 0.35% (n = 290,000); in the data active means percent response above about 24%, passing the limit was not always enough
MEKK3 PB1 HTS – modulators of MEKK3-MEK5 PB1 binding, primary screen, biochemical, wildtype MEKK3, multiplex bead flow cytometry, Alexa488-MEK5; binding response (% of control), % at 10 µM; bead-based flow cytometry, Alexa488-MEK5 binding to MEKK3; actives lie on both sides; 0 = blocked by unlabeled MEK5, 100 = vehicle; actives 1.4% (n = 290,000);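 active means binding response more than 3 SD above or below the average of its plate-row segment, actives on both sides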;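 further: Alexa488 bead fluorescence after subtracting the streptavidin-only scavenger bead signal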
Target sequence (Q99759 whole entry, looked up): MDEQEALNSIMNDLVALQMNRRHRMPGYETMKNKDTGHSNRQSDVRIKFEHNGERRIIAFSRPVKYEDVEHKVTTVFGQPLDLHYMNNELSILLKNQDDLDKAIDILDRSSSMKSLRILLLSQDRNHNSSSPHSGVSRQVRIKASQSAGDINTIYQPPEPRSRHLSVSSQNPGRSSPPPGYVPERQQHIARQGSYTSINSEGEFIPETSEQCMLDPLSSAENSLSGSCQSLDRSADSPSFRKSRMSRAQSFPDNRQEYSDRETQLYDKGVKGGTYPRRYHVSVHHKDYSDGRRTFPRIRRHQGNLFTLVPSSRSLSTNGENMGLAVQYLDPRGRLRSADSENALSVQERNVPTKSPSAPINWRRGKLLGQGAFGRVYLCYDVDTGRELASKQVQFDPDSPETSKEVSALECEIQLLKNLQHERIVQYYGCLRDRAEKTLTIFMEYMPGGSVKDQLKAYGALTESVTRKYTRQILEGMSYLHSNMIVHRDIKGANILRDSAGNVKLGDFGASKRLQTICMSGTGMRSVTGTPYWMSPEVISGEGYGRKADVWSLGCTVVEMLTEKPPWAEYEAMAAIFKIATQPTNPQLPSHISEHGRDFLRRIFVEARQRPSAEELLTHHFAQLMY
MEKK2wt confirm – modulators of MEK5 binding to wildtype MEKK2, confirmation, biochemical, single concentration, multiplex bead flow cytometry. shares compounds with MEKK3 PB1 HTS. Alexa488-MEK5 binding to MEKK2 WT; actives lie on both sides. binding response (% of control), % at 10 µM. actives 2.4% (n = 5,900). AID 1892, 2009; in the data active means binding response below about 16% or above about 210%; inactive means in between
MEKK2mut confirm – mutant MEKK2 PB1-MEK5 binding signal retest – biochemical, single concentration, multiplex bead flow cytometry, confirmation. Alexa488-MEK5 binding to MEKK2 mutant. AID 1893, 2009. shares compounds with MEKK3 PB1 HTS. actives 2% (n = 5,900). percent response, % at 10 µM; in the data active means percent response mostly above about 71%, no sharp cut-off; inactive means mostly below about 38%;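 further: higher means compound restores mutant binding toward wildtype level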
MEKK3 confirm – MEKK3 wild-type PB1 binding to MEK5, inhibitors, confirmation, biochemical, bead multiplex flow cytometry, single concentration, wildtype; Alexa488-MEK5 binding to MEKK3; active compounds read low; shares compounds with MEKK3 PB1 HTS; actives 1.8% (n = 5,900); binding response (% of control), % at 10 µM;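 active means binding response below 72% of control, or above a set upper limit, though filed actives all read lower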;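 further: 100% = DMSO only wells and 0% = binding blocked by excess unlabeled MEK5; lower values mean stronger disruption of MEK5 binding to MEKK3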
Starred values were filed as active, the others as inactive; [ ] = another dose, or the depositor's remark.

O=C(Nc1ccc2c(c1)[C@@H]1C[C@@H](CC(=O)N3CCOCC3)O[C@@H](CO)[C@@H]1O2)NC1CCCC1 was read as SKN-1 inh 2.1 and CendR NRP1 mod -7.8.
Screening COc1ccc(C2N(c3ccccc3)C(=S)N3CCCN23)cc1 (stereo not drawn) returned SKN-1 inh -11.4, CendR NRP1 mod -7.3, MEKK2 WT-MEK5 106.0, MEKK2 mut-MEK5 1.0, MEKK3 PB1 HTS 139.0*, MEKK2wt confirm 96.0, MEKK2mut confirm 0.0 and MEKK3 confirm 101.0.
For CC(=O)OC(C(=O)NC1CCCCC1)c1ccncc1 (stereo not drawn) the results were SKN-1 inh 13.2, CendR NRP1 mod 4.9, MEKK2 WT-MEK5 83.0, MEKK2 mut-MEK5 -15.0, MEKK3 PB1 HTS 75.0*[inhibitor], MEKK2wt confirm 98.0, MEKK2mut confirm -5.0 and MEKK3 confirm 101.0.
`COC(=O)c1sccc1NC(=O)c1ccc(Br)o1` gave SKN-1 inh 19.4, CendR NRP1 mod 7.6, MEKK2 WT-MEK5 106.0, MEKK2 mut-MEK5 7.0 and MEKK3 PB1 HTS 104.0.
Cc1ccc(NC(=O)OCCN2CCN(Cc3ccccc3)CCC2=O)cc1C was read as SKN-1 inh 2.8, CendR NRP1 mod -5.0, MEKK2 WT-MEK5 101.0, MEKK2 mut-MEK5 -3.0 and MEKK3 PB1 HTS 99.0.
Cc1ccc(NC(=O)CSc2nnc(-c3ccc(S(=O)(=O)N4CCCC4)cc3)o2)cc1C was read as SKN-1 inh 9.2, CendR NRP1 mod 26.0*, MEKK2 WT-MEK5 96.0, MEKK2 mut-MEK5 -3.0 and MEKK3 PB1 HTS 100.0.
For Cc1ccc(NC(=O)CN(C)C(=O)COC(=O)C2=COCCO2)cc1 the results were SKN-1 inh 18.2 and CendR NRP1 mod 0.1.
For CN(C)CCCN(C(=O)c1ccco1)c1nc2ccc(Br)cc2s1 the results were SKN-1 inh 3.7, CendR NRP1 mod -3.3, MEKK2 WT-MEK5 135.0, MEKK2 mut-MEK5 17.0 and MEKK3 PB1 HTS 106.0.
Screening CCOC(=O)c1c(NC(=O)C2CCCN(S(=O)(=O)c3ccc(C)cc3)C2)sc2c1CCCC2 (stereo not drawn) returned SKN-1 inh 6.3, CendR NRP1 mod -2.0, MEKK2 WT-MEK5 107.0, MEKK2 mut-MEK5 1.0, MEKK3 PB1 HTS 141.0*, MEKK2wt confirm 94.0, MEKK2mut confirm -2.0 and MEKK3 confirm 101.0.
For NC(=O)C[n+]1cccc(C(=O)Nc2ccccc2)c1 the results were SKN-1 inh -19.4, CendR NRP1 mod 4.9, MEKK2 WT-MEK5 110.0, MEKK2 mut-MEK5 9.0 and MEKK3 PB1 HTS 95.0.
Screening O=C1c2ccc([N+](=O)[O-])cc2C(=O)N1Cc1cccnc1 returned SKN-1 inh 4.1, CendR NRP1 mod 10.3, MEKK2 WT-MEK5 118.0, MEKK2 mut-MEK5 25.0*, MEKK3 PB1 HTS 111.0, MEKK2wt confirm 105.0, MEKK2mut confirm -2.0 and MEKK3 confirm 106.0.
`c1ccc(CN2CCC(Nc3nc(-c4cccs4)nc4ccccc34)CC2)cc1` gave SKN-1 inh 2.5, CendR NRP1 mod 19.6, MEKK2 WT-MEK5 188.0*, MEKK2 mut-MEK5 27.0, MEKK3 PB1 HTS 116.0, MEKK2wt confirm 173.0, MEKK2mut confirm 40.0 and MEKK3 confirm 112.0.
`Cc1c(C(=O)OCC[N+]2(C)CCCCC2)oc2ccccc12` gave SKN-1 inh -3.3, CendR NRP1 mod 47.8*, MEKK2 WT-MEK5 77.0, MEKK2 mut-MEK5 -12.0 and MEKK3 PB1 HTS 67.0.
